Common to all, as to experiment: NCI-60 one-dose screen, 48 h (100 = growth as untreated, 0 = no growth, -100 = all killed)
Details in all cases: 10 µM

The subject of test [1] is SR leukemia.
Test [2] has as its system RPMI-8226 leukemia.
The subject of test [3] is OVCAR-8 ovarian.
Test [4] has as its system OVCAR-5 ovarian.
Test [5] has as its system OVCAR-4 ovarian.
Test [6] concerns SK-OV-3 ovarian.
The subject of test [7] is IGROV1 ovarian.
Test [8] concerns OVCAR-3 ovarian.
For test [9], the system named is HS 578T breast.
The test system of test [10] is NCI/ADR-RES ovarian.
The subject of test [11] is T-47D breast.
The test system of test [12] is BT-549 breast.
Test [13] concerns MDA-MB-435 melanoma.
Test [14] concerns SW-620 colon.
Test [15] deals with MCF7 breast.
For test [16], the system named is HCT-116 colon.
The subject of test [17] is HCC-2998 colon.
The subject of test [18] is KM12 colon.

Each structure is given as a SMILES string. Compounds without any hit were thinned out: in the full panel of roughly 83,000, 20% have a hit.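 48-hour exposure, single concentration, 96-well plates; percent growth endpoint where 0 means no net growth. Active: below 10.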 Unmarked numbers belong to inactive results. Calls of active or inactive are those of the source.

`COc1ccc(C(=O)/C=C/c2cc(-c3ccc(OC)c(OC)c3)n[nH]2)cc1OC`: the growth in test [1] is 4.7% (active); in test [2], -45.9% (active); in test [3], -22.8% (active); in test [4] it was -8.32% (active); in test [5], -38.9% (active); in [6], 41.2%. The growth is -32.7% (active) in test [7]; -42% (active) in test [8]; 46.6% in test [9]; 4.63% (active) in [10]; -7.46% (active) in [11]; -60.1% (active) in [12]. For the same molecule, the growth in test [13] was -33.1% (active); in test [14], -48.8% (active); in [15], 4.18% (active); in test [16], -89.2% (active); in test [17], -85.8% (active); in test [18] it was -74.1% (active).
Take `COc1cc(C2=Nc3c/c(=C\c4c(O)[nH]c5ccc(Cl)cc45)ccc3=N2)cc(OC)c1OC`: the growth was -18% (active) in test [1]; 16.3% in test [2]; -71.4% (active) in [3]; 79.6% in [4]; -83.1% (active) in [5]; 85.7% in [6]. For the same molecule, the growth in test [7] is 49%; in test [8], 17.3%; in test [9], -43.3% (active); in test [10], 52.2%; in test [11], 48.5%; in [12] it was -28.2% (active). Besides, the growth in test [13] was -65.7% (active); in [14], -48.2% (active); in [15], -41.8% (active); in [16], -51.4% (active); in test [17], 66.3%; in test [18] it was 5.27% (active).
Take `Oc1ccc(/C=N\Nc2ccccn2)c(O)c1`: the growth in [1] was 11.7%; in test [2] it was 26.2%; in test [3], 26.6%; in test [4] it was 61.4%; in test [5], 32.7%; in test [6], 32.4%. The growth was 22.7% in test [7]; -2.36% (active) in test [8]; 65.8% in [9]; 0.0991% (active) in [10]; 33.7% in test [11]; 23.7% in test [12]. Moreover, the growth in test [13] was 34.2%; in test [14], 35.3%; in test [15], 0.224% (active); in test [16], 4.54% (active); in test [17] it was 23.9%; in [18], 38.4%.
For `O=C(O)c1ccc(CNc2ccc(C(=O)CCl)cc2)cc1`, the growth in [1] is 41.8%; in test [2] it was 85.7%; in test [3], 99.3%; in test [4], 96.8%; in test [5], 91%; in test [6], 100%. The growth in test [7] was 134%; in test [8] it was 90.5%; in [9] it was 87.4%; in [10], 123%; in [11] it was 58.1%; in test [12] it was 96.4%. Further, the growth was 87.7% in [13]; 93.4% in test [14]; 32.4% in test [15]; 80.8% in test [16]; 127% in test [17]; 101% in [18].
As for `O=C(Nc1cccc(Cl)c1)OCC(COC(=O)Nc1cccc(Cl)c1)(COC(=O)Nc1cccc(Cl)c1)[N+](=O)[O-]`, the growth in test [1] was 22.4%; in test [2] it was 19.5%; in test [3], 44%; in test [4], 89.1%; in [5], 30.8%; in test [6], 64.8%. Further, the growth in test [7] was 42.3%; in test [8], 20.6%; in test [9], 52.1%; in [10] it was 35.4%; in test [11] it was 14.7%; in test [12], 50.8%. The growth in test [13] is 39.9%; in test [14], 45.6%; in test [15], 21.1%; in test [16] it was 16.3%; in [17], 36.9%; in test [18], 23.8%.
`Cc1ccc(S(=O)(=O)N2CCc3ccccc3CC2)cc1`: the growth in test [1] was 84.8%; in test [2], 42.3%; in test [3] it was 79.2%; in [4] it was 94.3%; in test [5] it was 44.8%; in test [6], 96.3%. Further, the growth is 104% in test [7]; 103% in test [8]; 109% in test [9]; 69.8% in test [10]; 63.1% in test [11]; 64.7% in [12]. The growth in test [13] is 101%; in test [14], 97.6%; in [15], 60.7%; in test [16], 68.5%; in [17], 91%; in test [18], 94.3%.
As for `COc1ccc(C(=O)c2sc3nc(-c4cccs4)ccc3c2N)cc1OC`, the growth in test [1] was 14.5%; in [2] it was 43.4%; in [3] it was 53%; in test [4] it was 82.2%; in test [5], 61.2%; in [6], 70.9%. Moreover, the growth is 63.3% in test [7]; 45.1% in test [8]; 50.4% in [9]; 37.8% in [10]; 25.3% in [11]; 48.9% in test [12]. Besides, the growth in [13] is 5.62% (active); in [14], 45.4%; in [15], 24.7%; in test [16], 43.3%; in [17], 82%; in [18] it was 38.1%.
With `Cc1nc(N)sc1Sc1nc2ccc(Cl)cc2c(=O)n1-c1ccc(Oc2ccccc2)cc1`, the growth in [1] was -44.8% (active); in test [2], 68.1%; in test [3] it was 75.2%; in test [4], 87.9%; in test [5], 40.9%; in test [6], 104%. Besides, the growth in [7] was 101%; in test [8] it was 91.3%; in [9], 81.9%; in [10], 69.9%; in [11] it was 75.5%; in test [12], 63.2%. Besides, the growth was 88.1% in test [13]; 66.1% in [14]; 87.4% in [15]; 33.3% in test [16]; 74.1% in [17]; 79.8% in test [18].

Source of the values: PubChem BioAssay (NCI).
